The results in this text go back to PubChem BioAssay AID449762 (Southern Research Specialized Biocontainment Screening …, 2010).

Out of some 330,000 compounds screened, about 1,900 (0.58%) were called active. Not shown: some 4% with an inconclusive outcome. No stated cut-off is given here; in the data, inconclusive means inhibition above about 70% without an active follow-up result; inactive means below that. A selection follows. Results with a measured potency or affinity are listed apart.

The assay can be described thus: M. tuberculosis growth inhibition, HTS (AID 449762).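 Further: bacterial growth assessed after seven days of incubation.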 The following applies: M. tuberculosis H37Rv growth inhibition, 7H9 media; at 25 µM; hits give high values.
Regarding `COc1cccc(CN(C)C(=O)/C=C/c2ccc(S(=O)(=O)N3CCCCCC3)cc2)c1`, the inhibition is 4.38% (inactive).

Consider `Cc1cc(=O)oc2ccc(OCC(=O)N3CCc4ccccc43)cc12`, for which the inhibition is -7.76% (inactive).

Consider `Cc1cc(=O)[nH]c(N=N/C(=N/Nc2ccccc2C)c2ccccc2)n1`, for which the inhibition was 68.7% (inactive).

Take `COc1ccc(N/C(N)=N/c2nc(C)cc(=O)[nH]2)cc1`: the inhibition is 4.61% (inactive).

With `Oc1ccc(/C=N/Nc2ccc(Cl)nn2)c(O)c1O`, the inhibition was -6.06% (inactive).

As to `CCOc1ccccc1/C=N/Nc1ccc(Cl)nn1`, the inhibition is 13.2% (inactive).

For the compound `C/C(=N\NC(N)=O)c1ccc(Cl)s1`, the inhibition was -8.77% (inactive).

Regarding `C/C(=N\NC(=S)NCc1ccccc1)c1ccc(Cl)s1`, the inhibition is -0.65% (inactive).

As to `Cc1cccc(N(C)S(=O)(=O)c2c(C)noc2C)c1`, the inhibition is 2.4% (inactive).

As for `C/C(CC(=O)Nc1ccccn1)=N\NC(=O)c1ccccc1O`, the inhibition is -3.57% (inactive).

Consider `O=C(Nc1ccc2oc(-c3ccc(Cl)c(Cl)c3)nc2c1)c1ncn[nH]1`, for which the inhibition is 50.6% (inactive).

In the case of `O=C(Nc1ccc2oc(-c3cccc4ccccc34)nc2c1)c1ncn[nH]1`, the inhibition is 9.87% (inactive).

As to `CC(=O)N(C(C)=O)c1c(C#N)c(C)n(-c2ccccc2)c1C(=O)c1ccccc1`, the inhibition was -0.27% (inactive).

For the compound `CCCC(=O)c1ccc(-c2ccccc2)cc1`, the inhibition is 1.42% (inactive).

In the case of `Cc1ccc2nc(NC(=O)CN3C(=O)NC4(CCCCC4)C3=O)sc2c1`, the inhibition was 5.87% (inactive).

Turning to `COc1ccccc1NS(=O)(=O)c1cc(C(=O)NCCC(C)C)ccc1F`, the inhibition is 16.6% (inactive).

For the compound `CCOC(=O)c1nc2sc3c(c2c(=O)[nH]1)CCCC3`, the inhibition was 2.32% (inactive).

Turning to `CC(C)CCOCc1nc2sc3c(c2c(=O)[nH]1)CCC(C)C3` (stereo unspecified), the inhibition is -5.2% (inactive).

On to `COC(=O)C1CCN(c2nc3ccccc3nc2C(C#N)C(=O)OCC(C)C)CC1` (stereo unspecified), for which the inhibition is -4.17% (inactive).

Take `COc1ccccc1NS(=O)(=O)c1cccc(NC(=O)C2CC2)c1`: the inhibition was -4.5% (inactive).

In the case of `COc1cc(OC)c(C#N)c(S(=O)(=O)Cc2ccccc2)c1`, the inhibition is -8.56% (inactive).

`O=[N+]([O-])c1ccc(OS(=O)(=O)Cc2ccccc2)cc1`: the inhibition was 4.45% (inactive).

For the compound `O=C(CS(=O)(=O)c1cn(CC(=O)N2CCCC2)c2ccccc12)Nc1ccccc1F`, the inhibition was 2.67% (inactive).

Turning to `Cc1c(C(c2ccc(F)cc2)c2c(C)n(C)n(-c3ccccc3)c2=O)c(=O)n(-c2ccccc2)n1C`, the inhibition was 5.49% (inactive).

For `OCCOCCn1c(C(CO)Nc2nc(-c3ccc(F)cc3)cs2)nc2ccccc21` (stereo unspecified), the inhibition is 6.37% (inactive).

Turning to `COc1ccc(-c2csc(NC(CO)c3nc4ccccc4n3Cc3ccc(C)cc3)n2)cc1` (stereo unspecified), the inhibition was 25.6% (inactive).

As to `Cc1ccc(NCc2nc(SCC(=O)Nc3ccccc3)n[nH]2)cc1`, the inhibition was -2.62% (inactive).

As to `COc1ccc(NC(=O)C(C)NS(=O)(=O)c2ccc(NC(C)=O)cc2)cc1Cl` (stereo unspecified), the inhibition is -1.73% (inactive).

`COc1ccc(NC(=O)C(C)NS(=O)(=O)c2ccccc2)cc1Cl` (stereo unspecified): the inhibition was -8.72% (inactive).

For the compound `COc1ccc(CCN=C(N)NS(=O)(=O)c2ccc(C)cc2)cc1OC`, the inhibition is -1.62% (inactive).

Take `CCc1ccc(C2c3[nH]c4ccccc4c3CCN2C(=O)c2cc[n+]([O-])cc2)cc1` (stereo unspecified): the inhibition is -3.85% (inactive).

For `Cc1ccccc1C1c2[nH]c3ccccc3c2CCN1C(=O)c1ccc(=O)n(C)n1` (stereo unspecified), the inhibition was 53.9% (inactive).

For the compound `COc1cc(N/C=C(\C(C)=O)c2ccccc2)cc(OC)c1`, the inhibition was 4.79% (inactive).

As to `O=C(Nc1ccc(OCc2ccccc2)cc1)c1ccccc1`, the inhibition was -2.87% (inactive).

With `COc1ccc(CCNCC(=O)Nc2ccc(OC(F)F)cc2)cc1`, the inhibition was -4.99% (inactive).

On to `CCCCC1CCC(C(=O)N(CCCC)c2c(N)n(CCCC)c(=O)[nH]c2=O)CC1` (stereo unspecified), for which the inhibition is -9.54% (inactive).

With `Clc1nc(CN2CCOCC2)nc2sc3c(c12)CCC3`, the inhibition was 6.4% (inactive).

For `CC1CCc2c(sc3nc(CN4CCOCC4)nc(N4CCc5ccccc5C4)c23)C1` (stereo unspecified), the inhibition was 6.42% (inactive).

`CCc1ccccc1Nc1nc(N)nc(CSCC(=O)c2cc(C)n(C)c2C)n1`: the inhibition is -11.5% (inactive).

Turning to `O=C(NCCCc1ccc(F)cc1)C1CCC(=O)N(CCCN2CCCC2=O)C1` (stereo unspecified), the inhibition was 11.4% (inactive).

On to `O=C1CC(Sc2nnc(-c3ccccc3)o2)C(=O)N1c1ccccc1` (stereo unspecified), for which the inhibition is -3.28% (inactive).

Regarding `O=C1OCCC1Sc1nnc(-c2ccccc2)o1` (stereo unspecified), the inhibition is -4.39% (inactive).

On to `COc1ccccc1OCC(=O)Nc1ccc(S(=O)(=O)N2CCOCC2)cc1`, for which the inhibition was -3.94% (inactive).

In the case of `CCCCn1c(=O)[nH]c(=O)c2c1nc(-c1ccsc1)n2Cc1ccccc1`, the inhibition is 7.19% (inactive).

Consider `CC(C)c1nnc2n1N=C(c1ccc(Cl)cc1)CS2`, for which the inhibition was 45.3% (inactive).

Take `CCC(=O)Nc1ccc(C2=Nn3c(nnc3C(C)C)SC2)cc1`: the inhibition was 9.12% (inactive).

With `Cc1ccc(CN2CCSc3ccc(C(=O)NCC4CCCO4)cc32)cc1` (stereo unspecified), the inhibition is -1.08% (inactive).

`Nc1ccc(Nc2ccc([N+](=O)[O-])cc2[N+](=O)[O-])cc1`: the inhibition is 4.35% (inactive).

Regarding `Nc1cc([N+](=O)[O-])ccc1Nc1ccccc1`, the inhibition was 2.95% (inactive).

Take `COc1ccc2sc(-c3ccc(S(C)(=O)=O)cc3)c(C(=O)NCCc3c[nH]c4ccccc34)c2c1`: the inhibition was 0.16% (inactive).

With `CN1C(=O)N(C)C(=O)C2(Cc3cc(N)ccc3N3CCN(c4ccccc4F)CC32)C1=O` (stereo unspecified), the inhibition was -0.78% (inactive).

Turning to `Cc1ccc(C(=O)NC(=S)N(C)C2CCCCC2)cc1`, the inhibition is 62.7% (inactive).

Take `CN(C(=S)NC(=O)c1ccccc1)C1CCCCC1`: the inhibition is 60.5% (inactive).

Take `O=C(NCc1ccc2c(c1)OCO2)C1CCC(CNS(=O)(=O)c2ccc(Cl)cc2)CC1` (stereo unspecified): the inhibition is -12% (inactive).

On to `O=C(CN1C(=O)NC2(CCCC2)C1=O)N1CCN(S(=O)(=O)c2ccc(Cl)c(C(F)(F)F)c2)CC1`, for which the inhibition is -1.26% (inactive).

In the case of `CC1CCCC(C)N1/N=C/c1cccc(Br)c1` (stereo unspecified), the inhibition was 2.02% (inactive).

As to `Brc1ccc2[nH]cc(/C=N/N3CCCCC3)c2c1`, the inhibition is -3.65% (inactive).

As to `CCCCNS(=O)(=O)c1ccc(OC)c2ncccc12`, the inhibition is -7.49% (inactive).

As to `COc1cc(NC(=O)c2ccc3snnc3c2)cc(OC)c1`, the inhibition was -2.63% (inactive).

Take `COC(=O)[C@H](C)NC(=O)c1cc2c(cn1)[nH]c1ccccc12`: the inhibition is 25.1% (inactive).

For `C[C@H](NC(=O)c1cc2c(cn1)[nH]c1ccccc12)C(=O)O`, the inhibition is 61.1% (inactive).

In general, inhibition refers to the drop in the measured response relative to a control, in per cent.
